Assay in all cases: NCI-60 one-dose screen, 48 h (100 = growth as untreated, 0 = no growth, -100 = all killed)
Holding throughout (details): 10 µM

Experiment [1] concerns EKVX NSCLC.
In experiment [2] the test system is SN12C renal.
Experiment [3] relates to UO-31 renal.
For experiment [4], the system named is TK-10 renal.
The subject of experiment [5] is ACHN renal.
Experiment [6] deals with CAKI-1 renal.
Experiment [7] relates to CCRF-CEM leukemia.
Experiment [8] concerns MOLT-4 leukemia.
Experiment [9] concerns SR leukemia.
The subject of experiment [10] is A498 renal.

From PubChem BioAssay (NCI) come the findings set out here.

Structures are written as SMILES. About 83,000 compounds went through this panel and 20% of them were active in at least one assay; those are over-represented in the sample as a whole.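 Activity criterion: percent growth below 10, measured after cells in 96-well plates were exposed to a single compound concentration for 48 hours.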 A number with no mark means an inactive call. Activity calls are given as the source filed them.

`O=C(Nc1nc(-c2ccccc2Cl)cs1)c1cc(-c2ccc(Cl)cc2)nc2ccc(Cl)cc12`: the growth in experiment [1] was 73.9%; in experiment [2], 30.3%; in experiment [3] it was 28.4%; in experiment [4], 98.4%; in experiment [5] it was 36.9%; in [6], 81.7%. For the same molecule, the growth in experiment [7] is 28.4%; in [8] it was 18.4%; in [9], 12.9%.

Turning to `CC(C)=NNc1ncnc2c1ncn2C1OC(CO)C(O)C1O` (stereo not drawn), the growth is 43.7% in experiment [1]; 20.5% in experiment [2]; -3.29% (active) in [3]; 57.5% in experiment [4]; 12.3% in experiment [5]; -19% (active) in experiment [6]. Moreover, the growth is 35.9% in experiment [7] and 56.4% in experiment [8].

On to `CN1CCC2(CC1)NC(=O)c1c(c3ccc(Cl)c(Cl)c3n1C)C2C#N` (stereo not drawn), for which the growth in experiment [1] is 89%; in [2], 64.3%; in [3] it was 61.7%; in experiment [4], 98.7%; in experiment [5] it was 73.9%; in experiment [6] it was -26.4% (active). Moreover, the growth in experiment [10] is 59.8%; in [8], 64.1%; in experiment [9], 39.4%.

On to `CCN(CC)Cc1cc(Nc2ccnc3cc(Cl)ccc23)ccc1OC`, for which the growth in experiment [1] is 97.2%; in [2], 91.2%; in experiment [3], 55.9%; in [4] it was 94.9%; in experiment [5], 97%; in experiment [6] it was 102%. Also, the growth is 69.1% in [7], 78.9% in experiment [8] and 83.2% in [9].

As to `Cc1cccc(Cl)c1NC(=O)c1ccc2nc(NC(=O)NC3CCN(C)CC3)sc2c1`, the growth is 90.9% in [1]; 73.8% in experiment [2]; 84.1% in experiment [3]; 83.8% in [4]; 102% in [5]; 100% in experiment [6]. Besides, the growth in [10] is 104%; in [8], 77.9%; in experiment [9], 86.7%.

Consider `Nc1ccc2c(c1)Cc1cc(N)c(Br)cc1-2`, for which the growth in experiment [1] was 46.8%; in experiment [2] it was 113%; in [3], 76.9%; in [4], 138%; in experiment [5], 87%; in [6] it was 86.6%. In addition, the growth in experiment [7] was 82.1%; in experiment [8] it was 94.1%.

Turning to `O=[P@@]1(c2ccccc2)O[C@H](COCc2ccccc2)[C@@H](OCc2ccccc2)[C@H](OCc2ccccc2)[C@H]1O`, the growth is 70.7% in experiment [1]; 82.9% in experiment [2]; 90.5% in experiment [3]; 76% in [4]; 78.7% in [5]; 72.8% in experiment [6]. Further, the figures for the growth in [7], in [8] and in [9] were 92.3%, 94.3% and 103%, respectively.

Regarding `O=C(Nc1cccc(Br)c1)c1cc(=O)[nH]c2ccccc12`, the growth in [1] was 87.1%; in experiment [2], 99.7%; in [3] it was 97.9%; in experiment [4] it was 109%; in experiment [5], 98.5%; in [6], 76.6%. Moreover, the growth was 111% in experiment [10], 96.1% in experiment [8] and 81% in experiment [9].

As for `CNc1ccc(CSc2ccc(C)cc2)cc1`, the growth is 102% in experiment [1]; 29.4% in experiment [2]; 24.1% in [3]; 86.1% in [4]; 108% in experiment [5]; 73.2% in experiment [6]. In addition, the growth in experiment [7] was 43.7%; in [8] it was 82.6%; in [9], 80.4%.

Take `CC(C)N(CCNc1nc(C(Cl)(Cl)Cl)nc2cc(Cl)ccc12)C(C)C`: the growth in experiment [1] was 8.11% (active); in experiment [2], 17.9%; in experiment [3], -29% (active); in experiment [4], -84.3% (active); in [5], -36.2% (active); in [6], -84.1% (active). Besides, the growth in experiment [7] is -8.62% (active); in experiment [8] it was -21.4% (active).

Consider `COc1cc(C(=C2O[C@@H]([C@H]3COC(C)(C)O3)[C@H]3OC(C)(C)O[C@@H]23)c2cc(OC)c(OC)c(OC)c2)cc(OC)c1OC`, for which the growth was 98.5% in experiment [1]; 92.9% in [2]; 95.8% in experiment [3]; 111% in experiment [4]; 99.8% in experiment [5]; 107% in experiment [6]. Besides, the growth was 103% in experiment [7] and 99.8% in experiment [8].

Regarding `COc1cc(C)ccc1C(=O)c1ccc(C)cc1OC`, the growth in [1] is 31.2%; in experiment [2], 43.2%; in experiment [3], 31.4%; in experiment [4], 38.3%; in experiment [5] it was 60.8%; in experiment [6], 23.4%. For the same molecule, the growth is -4.5% (active) in experiment [10], 32.3% in experiment [8] and -10.2% (active) in [9].

With `COc1ccc(Cl)cc1C(=O)Nc1nc2ccc(Cl)cc2s1`, the growth is 76.2% in experiment [1]; 91.7% in [2]; 58.2% in experiment [3]; 127% in experiment [4]; 85.9% in [5]; 84.4% in experiment [6]. Besides, the growth in experiment [7] is 86.4%; in [8], 95.6%.

Consider `COC(=O)c1ccc(=O)oc1`, for which the growth in [1] was 98.6%; in [2], 85.8%; in experiment [3], 75.7%; in [4], 103%; in experiment [5], 98.9%; in experiment [6], 101%. Further, the growth in experiment [7] was 101%; in experiment [8], 94%.

As to `CN(C)c1ccc(Cc2ccc(N(C)C)cc2Cl)c(Cl)c1`, the growth is 103% in experiment [1]; 99.2% in [2]; 67.6% in experiment [3]; 88.9% in experiment [4]; 98.4% in experiment [5]; 99.1% in experiment [6]. Besides, the growth in [7] was 91.6%; in experiment [8] it was 46%.

For `CCOC(=O)C1CCc2c(ccc3ccccc23)N1CCC#N` (stereo not drawn), the growth was 92.8% in experiment [1]; 98.7% in experiment [2]; 74.9% in [3]; 116% in experiment [4]; 115% in [5]; 80.2% in experiment [6]. The growth in experiment [7] is 89.2%; in [8], 77.9%; in experiment [9], 63%.

Consider `CN(C)CCCn1c(=O)c2ccccc2c2cnc3[nH]ccc3c21`, for which the growth in experiment [1] was 10.5%; in experiment [2], 10.2%; in experiment [3] it was 0.877% (active); in [4], 8.77% (active); in [5] it was -1.65% (active); in [6], 22.5%. Also, the growth in experiment [7] is 18.6%; in experiment [8] it was -5.39% (active); in [9] it was -35% (active).

For `O=C1/C(=C/c2ccc(Cl)cc2)SC(=Nc2ccc(Cl)cc2)N1Cc1nc2ccccc2[nH]1`, the growth in [1] was 64.5%; in experiment [2], 79.3%; in experiment [3], 37.5%; in experiment [4] it was 104%; in experiment [5], 91.9%; in experiment [6], 8.38% (active). The growth in [7] is 62.6%; in experiment [8], 57.3%; in experiment [9], 46.6%.

Regarding `Cc1ccc(Nc2nnc(-c3cc(-c4ccncc4)n(-c4ccccc4)n3)s2)cc1`, the growth in experiment [1] is 97.7%; in [2], 88.5%; in experiment [3] it was 40.3%; in experiment [4], 102%; in experiment [5] it was 83%; in [6] it was 85.9%. In addition, the growth was 35.7% in experiment [7], 59.5% in experiment [8] and 63.6% in experiment [9].

With `CS(=O)(=O)Nc1cccc(-c2cc(-c3ccccc3Cl)c(C#N)c(N)n2)c1`, the growth in experiment [1] is 27%; in experiment [2], 51.6%; in experiment [3], 26%; in [4] it was 63.5%; in experiment [5], 46.8%; in experiment [6], 16.1%. Also, the growth was 20.6% in experiment [7], 24.6% in experiment [8] and 23.9% in experiment [9].

On to `COc1cc([C@@H]2c3cc4c(cc3C(Br)[C@H]3COC(=O)[C@H]23)OCO4)cc(OC)c1OC` (stereo partly drawn), for which the growth is 22% in experiment [1]; 31% in [2]; 8.5% (active) in experiment [3]; 54.2% in [4]; 22.5% in [5]; 12.3% in experiment [6]. Besides, the growth in [7] is -15.5% (active).

As to `CCOC(=O)CCC(NC(=O)c1ccc(N)cc1)C(=O)OCC` (stereo not drawn), the growth in experiment [1] was 121%; in [2] it was 103%; in experiment [3] it was 76.9%; in [4], 102%; in [5], 95.3%; in experiment [6], 123%. For the same molecule, the figures for the growth in [10], in [8] and in [9] were 112%, 114% and 121%, respectively.

`COc1cc(-c2nnc(-c3c(-c4ccc(F)cc4)nc4ccccn34)o2)cc(OC)c1OC`: the growth is 97% in [1]; 68.2% in experiment [2]; 62.9% in experiment [3]; 89.7% in experiment [4]; 51.8% in experiment [5]; 91.3% in experiment [6]. Besides, the figures for the growth in [10], in experiment [8] and in experiment [9] were 62.7%, 89.6% and 25.3%, respectively.

As to `COc1ccc(-c2nc3ccccn3c2-c2nnc(-c3cc(OC)c(OC)c(OC)c3)o2)cc1`, the growth was 71% in experiment [1]; 69.7% in experiment [2]; 77.7% in experiment [3]; 77.9% in [4]; 49.4% in experiment [5]; 80.1% in experiment [6]. Also, the growth in experiment [10] is 48.2%; in [8], 92.1%; in [9] it was 37.7%.

For `O=C(CSSCC(=O)c1ccc(Cl)cc1)c1ccc(Cl)cc1`, the growth in experiment [1] was 91.4%; in [2] it was 79.1%; in experiment [3] it was 86.4%; in [4], 41.3%; in experiment [5], 82.1%; in experiment [6], 96.5%. Besides, the growth is 15.3% in [7], 13.9% in [8] and 18.7% in [9].

Turning to `O=C1/C(=C\c2cn(C(=O)c3ccc(Cl)cc3)c3ccccc23)c2ccccc2N1C(=O)c1ccc(Cl)cc1`, the growth in experiment [1] was 70.7%; in [2] it was 80.8%; in experiment [3], 64.4%; in experiment [4], 55.3%; in experiment [5] it was 63.3%; in [6], 73.8%. Also, the growth in [10] is 81.1%; in experiment [8] it was 61.5%; in [9] it was 56.1%.

With `ClCCOCCn1cnc2c(Cl)nc(Cl)nc21`, the growth was 92.4% in experiment [1]; 63.3% in experiment [2]; 88% in [3]; 92.7% in [4]; 81.3% in experiment [5]; -4.35% (active) in experiment [6]. Further, the growth in experiment [10] was 93.1%; in experiment [8], 79.8%; in experiment [9], 41.5%.

Consider `Cc1ccc2oc3nc(C)c(C(=O)NCc4ccccc4)cc3c(=O)c2c1`, for which the growth was 77.1% in experiment [1]; 96.5% in [2]; 63% in experiment [3]; 87.2% in [4]; 63.8% in experiment [5]; 60.3% in [6]. Further, the growth is 104% in experiment [10], 64.3% in experiment [8] and 79.9% in experiment [9].
